Screening data (PubChem BioAssay)
Most compounds without a hit are left out; they make up all but 0.45% or so of the library.
TcdB inh – blocks C. difficile toxin B glycohydrolase activity; P18177; TcdB glycohydrolase enzymatic assay, plate reader; inhibition, % at 9.99 µM; 0.24% of 350,000 active; AID 652162; in the data active = inhibition above about 10%
Target sequence (P18177 whole entry, looked up): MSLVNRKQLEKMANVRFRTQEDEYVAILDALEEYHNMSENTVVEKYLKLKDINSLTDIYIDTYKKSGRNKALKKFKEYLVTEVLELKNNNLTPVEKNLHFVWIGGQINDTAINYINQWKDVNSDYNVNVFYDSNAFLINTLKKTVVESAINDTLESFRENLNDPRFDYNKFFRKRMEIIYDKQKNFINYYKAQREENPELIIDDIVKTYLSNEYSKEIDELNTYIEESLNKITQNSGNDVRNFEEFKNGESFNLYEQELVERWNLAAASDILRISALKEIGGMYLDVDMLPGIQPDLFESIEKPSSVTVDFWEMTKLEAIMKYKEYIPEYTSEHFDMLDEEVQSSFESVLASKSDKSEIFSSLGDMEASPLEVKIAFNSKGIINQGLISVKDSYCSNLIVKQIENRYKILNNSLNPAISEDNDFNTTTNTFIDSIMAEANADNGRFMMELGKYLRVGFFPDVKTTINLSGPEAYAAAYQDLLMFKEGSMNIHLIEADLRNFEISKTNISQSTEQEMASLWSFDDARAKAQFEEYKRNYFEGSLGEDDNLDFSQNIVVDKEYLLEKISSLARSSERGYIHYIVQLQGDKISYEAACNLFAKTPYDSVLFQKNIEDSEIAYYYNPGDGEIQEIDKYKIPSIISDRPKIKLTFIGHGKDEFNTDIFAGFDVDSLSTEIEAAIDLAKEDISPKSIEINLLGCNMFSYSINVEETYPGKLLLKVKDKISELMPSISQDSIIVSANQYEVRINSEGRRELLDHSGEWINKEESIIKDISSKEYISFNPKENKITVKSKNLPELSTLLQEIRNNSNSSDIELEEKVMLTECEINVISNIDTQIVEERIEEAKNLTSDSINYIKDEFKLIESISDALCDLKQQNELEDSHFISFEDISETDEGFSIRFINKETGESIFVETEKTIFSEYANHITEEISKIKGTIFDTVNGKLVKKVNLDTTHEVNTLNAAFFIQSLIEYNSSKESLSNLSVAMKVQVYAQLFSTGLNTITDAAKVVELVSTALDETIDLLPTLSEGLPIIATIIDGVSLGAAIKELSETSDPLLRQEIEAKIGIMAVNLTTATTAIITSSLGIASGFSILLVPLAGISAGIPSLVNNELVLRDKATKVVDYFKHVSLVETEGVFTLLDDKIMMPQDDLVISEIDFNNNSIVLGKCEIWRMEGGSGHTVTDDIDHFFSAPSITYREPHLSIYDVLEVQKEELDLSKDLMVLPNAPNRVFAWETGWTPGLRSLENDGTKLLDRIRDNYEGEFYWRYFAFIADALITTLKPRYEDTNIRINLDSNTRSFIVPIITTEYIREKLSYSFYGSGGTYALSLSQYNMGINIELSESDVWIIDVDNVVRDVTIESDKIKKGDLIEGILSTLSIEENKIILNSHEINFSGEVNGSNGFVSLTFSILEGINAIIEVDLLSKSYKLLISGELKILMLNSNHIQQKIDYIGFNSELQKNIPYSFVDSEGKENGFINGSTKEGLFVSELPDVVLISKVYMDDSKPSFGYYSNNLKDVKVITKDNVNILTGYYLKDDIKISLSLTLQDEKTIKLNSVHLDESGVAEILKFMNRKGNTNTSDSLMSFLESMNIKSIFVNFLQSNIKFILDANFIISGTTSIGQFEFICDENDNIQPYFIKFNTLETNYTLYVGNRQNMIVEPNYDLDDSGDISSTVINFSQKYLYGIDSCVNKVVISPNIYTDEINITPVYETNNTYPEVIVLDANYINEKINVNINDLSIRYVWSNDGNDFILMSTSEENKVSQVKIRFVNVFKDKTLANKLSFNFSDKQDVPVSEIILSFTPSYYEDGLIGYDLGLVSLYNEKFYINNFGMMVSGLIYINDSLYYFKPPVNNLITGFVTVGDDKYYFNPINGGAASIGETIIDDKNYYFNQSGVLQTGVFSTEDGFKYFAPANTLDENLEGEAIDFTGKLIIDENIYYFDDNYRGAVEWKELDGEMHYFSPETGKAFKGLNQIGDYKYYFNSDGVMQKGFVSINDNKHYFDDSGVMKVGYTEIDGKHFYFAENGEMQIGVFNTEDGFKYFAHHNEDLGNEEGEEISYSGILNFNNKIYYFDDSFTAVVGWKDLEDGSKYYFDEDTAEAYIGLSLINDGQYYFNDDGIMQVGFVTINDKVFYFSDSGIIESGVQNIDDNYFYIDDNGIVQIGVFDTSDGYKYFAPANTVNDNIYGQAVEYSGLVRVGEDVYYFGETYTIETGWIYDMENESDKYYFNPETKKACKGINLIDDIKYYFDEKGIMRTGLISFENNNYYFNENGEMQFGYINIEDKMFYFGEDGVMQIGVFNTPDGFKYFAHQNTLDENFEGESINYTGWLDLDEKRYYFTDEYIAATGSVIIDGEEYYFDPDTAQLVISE
BioA inh-1 – inhibitors of Mycobacterium tuberculosis BioA enzyme; purified M. tuberculosis BioA enzyme, plate reader; inhibition, % at 9.99 µM; 0.096% of 360,000 active; AID 602481; in the data active = inhibition above about 40%; inconclusive = no clear call, values can overlap the other calls
Yp Topo-I inh – blocks Yersinia pestis topoisomerase I activity. Y. pestis Topo-I cleavage product accumulation, plate reader. activity, % at 10 µM. 0.064% of 360,000 active; in the data active = activity above about 50%, passing the limit was not always enough; inconclusive = no clear call, values can overlap the other calls
FadD28 FP inh – inhibitors of Mycobacterium tuberculosis FadD28 bisubstrate binding. inhibition, % at 12.5 µM. 0.22% of 360,000 active. FadD28 bisubstrate probe binding, fluorescence polarization; in the data active = inhibition above about 8.5%, passing the limit was not always enough; inconclusive = no clear call, values can overlap the other calls
BioA inh-2 – Mtb BioA enzyme inhibition; shares compounds with BioA inh-1; purified BioA enzyme, plate reader, dose response; max activity, %; 310 tested, under 10 active; AID 651679;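 also: top concentration of the dilution series was 10 µM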
HepG2 tox 2 – kills HepG2 cells. shares compounds with BioA inh-1. HepG2 cytotoxicity, plate reader. max activity, %. 310 tested, under 10 active. AID 651898
3T3 cytotox 5 – NIH3T3 viability loss; shares compounds with BioA inh-1; activity change, negative = cytotoxicity, % at 26 µM; NIH3T3 cytotoxicity, plate reader; 310 tested, under 10 active
Starred values were filed as active, the others as inactive; i = inactive; ? = inconclusive; · = no result shown; [ ] = dose if it differs, or a comment. Unless noted, no rule for the calls is given here.

SMILES	TcdB inh	BioA inh-1	Yp Topo-I inh	FadD28 FP inh	BioA inh-2	HepG2 tox 2	3T3 cytotox 5
Cc1ccccc1S(=O)(=O)N1C[C@@H](O)COC[C@H]2O[C@H](CC(=O)NCCc3ccccc3)CC[C@@H]21	1	2	·	·	·	·	·
COc1cccc(CNC(=O)C[C@H]2C=C[C@H](NC(=O)C3CC3)[C@H](CO)O2)c1	0	-2	·	·	·	·	·
CCc1c(C(=O)NCCc2ccc(OC)c(OC)c2)[nH]c(C)c1C(C)=O	·	60*	1	-2	-9	10	-6
CCCN(C)C[C@H]1Oc2ncc(C#CC3CC3)cc2C(=O)N([C@H](C)CO)C[C@@H]1C	·	-2	·	·	·	·	·
COc1cc(C(=O)N2Cc3cc4ccccc4nc3C2C)cc(OC)c1OC (configuration not stated)	1	69*	1	0	-4	25	7
C[C@H]1CN([C@@H](C)CO)C(=O)c2cc(NC(=O)Nc3ccc(C(F)(F)F)cc3)ccc2O[C@@H]1CN(C)S(=O)(=O)c1cn(C)cn1	0	2	·	·	·	·	·
Cn1nnc2cc(C(=O)Nc3cccnc3)ccc21	·	55*	3	-4	-7	25	2
Cc1ccccc1Nc1nc(N)nc(CSc2nnnn2-c2ccccc2)n1	·	·	3	-3	·	·	·
CN(C)S(=O)(=O)c1cc(NC(=O)CSc2cccc[n+]2[O-])ccc1Cl	1	0	-1	0	·	·	·
COc1ccccc1S(=O)(=O)N1CC[C@@H]2[C@H](CO)Nc3ccc(-c4cccc(C#N)c4)cc3[C@@H]21	·	48*	·	·	20	i	1
C[C@H](CO)N1C[C@H](C)[C@H](CN(C)C(=O)Nc2ccc3c(c2)OCO3)Oc2ccc(NC(=O)Nc3ccc(F)cc3)cc2C1=O	0	·	·	·	·	·	·
O=c1cc(O)c2ccc(O)cc2o1	1	0	-1	6	·	·	·
COc1ccc(C(=O)Nc2ccc(Cn3ccnc3)cc2)cc1OC	1	44*	-5	-2	-3	19	3
CC(Oc1ccc2c(-c3ccccc3)cc(=O)oc2c1)C(=O)NCc1ccccn1 (configuration not stated)	2	42*	12	-2	-6	6	-10
C[C@@H]1CN([C@H](C)CO)C(=O)c2cccc(NS(=O)(=O)c3ccc(Cl)cc3)c2O[C@H]1CN(C)S(=O)(=O)c1ccccc1	-8	-2	·	·	·	·	·
CCOCCCNC(=O)CSc1nc2nc(C)c(Cc3ccccc3)c(C)n2n1	2	76*	0	-1	-8	12	-10
CC(=O)N1[C@@H]2c3ccc(-c4cccnc4)c(=O)n3C[C@@H]2[C@@H](CO)[C@@H]1C(=O)NCc1ccccc1Cl	0	85*	·	·	9	i	-9
COc1ccccc1NC(=O)N(C)C[C@@H]1OCc2cn(nn2)CCCC(=O)N([C@@H](C)CO)C[C@@H]1C	-2	-1	·	·	·	·	·
CCC(=O)N1CC[C@@H]2[C@H]1c1cc(-c3cccc(F)c3)ccc1N(C)[C@@H]2CO	·	90*	·	·	-4	i	-7[23.5 µM]
CCNC(=O)[C@@H]1[C@@H](CO)[C@@H]2Cn3c(ccc(-c4ccccc4F)c3=O)[C@H]1N2CCC(F)(F)F	0	-1	·	·	·	·	·
COc1cccc(CNC(=O)c2ccc(NC(=O)C3=CSCCO3)cc2)c1	0	48*	7	-3	-7	18	2
CN(C)CC#Cc1ccc([C@H]2[C@H](CO)N3C(=O)CN(C(=O)c4ccccc4)C[C@@H]23)cc1	1	·	·	·	·	·	·
CO[C@@H]1CN(C)C(=O)c2cc(NC(=O)c3ccc4c(c3)OCO4)ccc2OC[C@@H](C)N(CC2CC2)C[C@@H]1C	-2	2	·	·	·	·	·
COc1ccc([N+](=O)[O-])cc1C(=O)NC1CCN(Cc2ccccc2)CC1	1	79*	-5	-1	5	29	1
COc1ccc(Cn2ccc(=O)c(Cc3c(Cl)cccc3Cl)c2C)cc1	·	43*	1	-4	5	?	?
SMILES	TcdB inh	BioA inh-1	Yp Topo-I inh	FadD28 FP inh	BioA inh-2	HepG2 tox 2	3T3 cytotox 5
COC(=O)C[C@@H]1CC[C@@H]2[C@H](COC[C@@H](O)CN2C(=O)Nc2cccc(F)c2)O1	0	46*	·	·	-7	i	-1
O=C(c1ccccc1F)N1CC[C@@H]2[C@H]1c1cc(Br)ccc1N[C@@H]2CO	2	49*	·	·	4	i	6
CC1CCCN(c2ccc(C(=O)Nc3cccnc3)cc2[N+](=O)[O-])C1 (configuration not stated)	6	54*	7	-3	-7	5	-9
O=C(NCc1ccco1)c1ccc(-c2ccc3nccn3c2)cc1	1	48*	6	-1	4	28	11
COC(=O)c1sc(N)c(C(=O)OC)c1CSc1nnnn1C	·	6	-1	-3	·	·	·
CC(=O)c1ccc(C(=O)N2CCCC(CCC(=O)N(C)CCc3ccccn3)C2)s1 (configuration not stated)	-2	66*	2	1	3	-15	-10
CN1CCN(c2ncnc3c2[nH]c2ccc(F)cc23)CC1	·	70*	-10	0	-6	-9	-5
CCCCN1C(=O)c2ccc(C(=O)Nc3cccnc3)cc2C1=O	·	82*	-8	1	-7	6	-1
CCCOc1ccc(-c2nc(=S)[nH][nH]2)cc1	·	0	-9	-3	·	·	·
CCCNC(=O)N1CC2(CCN(C(C)=O)CC2)c2c(n(C)c3cc(OC)ccc23)[C@H]1CO	0	·	·	·	·	·	·
Cc1cc(C)c(S(=O)(=O)c2cccc(Cl)c2)c(Cl)n1	-7	·	-1	-4	·	·	·
Cc1cc(C(=O)NC2CC(C)(C)Cc3c2cnn3-c2cccc(F)c2)nn1C (configuration not stated)	1	69*	28	0	-9	-9	-8
CN1c2ccc(-c3cccc(F)c3)cc2[C@H]2[C@H](CCN2C(=O)c2ccc3c(c2)OCO3)[C@H]1CO	2	99*	·	·	-5	i	-3[23.5 µM]
COc1cc2c(cc1NC(=O)c1cccnc1)CCCC2	·	56*	-8	0	-7	-12	-8
NNC(=S)NC1CC2CC1C1C=CCC21 (configuration not stated)	-1	-1	-4	1	·	·	·
C[C@@H]1CN([C@@H](C)CO)C(=O)c2cc(NS(=O)(=O)c3ccc(Cl)cc3)ccc2O[C@@H]1CN(C)C(=O)NC1CCCCC1	1	0	·	·	·	·	·
O=C(N/N=C/c1ccsc1)C1CC1	1	·	5	-2	·	·	·
C[C@H](CO)N1C[C@H](C)[C@H](CN(C)Cc2ccc(Oc3ccccc3)cc2)Oc2ccc(NC(=O)Nc3ccc(C(F)(F)F)cc3)cc2C1=O	-1	-3	·	·	·	·	·
C[C@@H]1CCCCO[C@H](CN(C)S(C)(=O)=O)[C@@H](C)CN([C@@H](C)CO)C(=O)c2cc(NC(=O)c3ccccc3)ccc2O1	0	0	·	·	·	·	·
C[C@H](CO)N1C[C@H](C)[C@@H](CN(C)S(=O)(=O)c2cccc(F)c2)Oc2ncc(C#CC3CCCC3)cc2C1=O	-1	1	·	·	·	·	·
O=C(C1CC1)N1C[C@H]2[C@@H](c3ccccc31)[C@@H](CO)N2C(=O)c1ccccn1	·	-4	·	·	·	·	·
